Experimental data as given in publication PMC12864922, “TDP-43 directly inhibits mRNA accumulation in neurites through modulation of mRNA stability”.
The full ranking holds about 9,900 sequences; the median of “r (bound/input frequency ratio)” is about 0.7, and the highest 2% start at about 6.5. This is one part of a sample in which the highest values are shown more often than they occur.

B1: ENSMUSG00000061578.444|Ksr2 (ssRNA)
RNA: GGGAGUUCUACAGUCCGACGAUCGCUUCGAUAUCCGCAUGCUAAAUCCUUCAAGACAGAAGUUUCAGAGGGGAUAGUUCCUUCUAACCUUGUACUGGGACAUCAUCUAUGUCCCCAUCCCCAGAGCUGAAUUAGAGACACCAAGUAGCCUCUUGGGUUGUUUUGUGGGGUGUUCCCCUUGCUGGUCAAAGGAGUGGAAAGCCACCUUGCUGUAAAUGCUCUUGUUUUCUGUAGCAAUCUUGAACUCUUUUUUUUUUUUGUUCGUUUGUUUGUUUGUUUGUUUGUUUGUUUUUUCAAGACAGGGCUCUUGCGGUCGCACUAGUGUGGAAUUCUCGGGUGUCAAGG
B2: ENSMUSG00000058297.16|Spock2 (ssRNA)
RNA: GGGAGUUCUACAGUCCGACGAUCGCUUCGAUAUCCGCAUGCUACAUCUGGUAGAUAGCCCUCGACGGCCUCGGCAGGCCAGGGUGCCGACGGCCAGAAAGACAGGCCAGAAGAGACCUGGACAACAGCAGGCAACUUAGCAAAUGGAUCCGGAAGUCAGUGCGGAGGACCCUGGCUCCAGUGGGGGAGGACUGGGGAGUGUGGCUUGUGUGUAUGUGUGAUAUGAGAUGUGUGUGUAUGAUGUGAGAUGUGAGUGUGUGAUGUGAGAUGUGUGUAUGUGAGAUGUGUGUGUGUGUGUGUGUGUCUCUUGCGGUCGCACUAGUGUGGAAUUCUCGGGUGUCAAGG
B3: ENSMUSG00000058297.14|Spock2|167:171;175:188;197:208;222:228;237:246;252:260 (ssRNA)
RNA: GGGAGUUCUACAGUCCGACGAUCGCUUCGAUAUCCGCAUGCUAUGAUGGAGGCUACAUCUGGUAGAUAGCCCUCGACGGCCUCGGCAGGCCAGGGUGCCGACGGCCAGAAAGACAGGCCAGAAGAGACCUGGACAACAGCAGGCAACUUAGCAAAUGGAUCCGGAAGUCAGUGCGGAGGACCCUGGCUCCAGUGGGGGAGGACUGGGGACACACGCUACACACAUACACACAUAUGAGAACACACACAUACAUGUGAGAUGUGACACACACAUGUGAGAACACACAUACUGAGAACACACACACUCUUGCGGUCGCACUAGUGUGGAAUUCUCGGGUGUCAAGG
B4: ENSMUSG00000058297.3|Spock2|233:237;241:254 (ssRNA)
RNA: GGGAGUUCUACAGUCCGACGAUCGCUUCGAUAUCCGCAUGCUAAGAAAAGGAGACAGAAGAGGCAGGGGAGGAGGCCGAGGAGGAGGAGGGUGAGGCGGGUGAGGCAGAUGAUGGAGGCUACAUCUGGUAGAUAGCCCUCGACGGCCUCGGCAGGCCAGGGUGCCGACGGCCAGAAAGACAGGCCAGAAGAGACCUGGACAACAGCAGGCAACUUAGCAAAUGGAUCCGGAAGUCAGUGCGGAGGACCCUGGCUCCAGUGGGGGAGGACUGGGGACACACGCUACACACAUACACACAUAUGACUCUUGCGGUCGCACUAGUGUGGAAUUCUCGGGUGUCAAGG
B5: ENSMUSG00000058297.15|Spock2|161:165;169:182;191:202;216:222;231:240;246:260 (ssRNA)
RNA: GGGAGUUCUACAGUCCGACGAUCGCUUCGAUAUCCGCAUGCUAAGGCUACAUCUGGUAGAUAGCCCUCGACGGCCUCGGCAGGCCAGGGUGCCGACGGCCAGAAAGACAGGCCAGAAGAGACCUGGACAACAGCAGGCAACUUAGCAAAUGGAUCCGGAAGUCAGUGCGGAGGACCCUGGCUCCAGUGGGGGAGGACUGGGGACACACGCUACACACAUACACACAUAUGAGAACACACACAUACAUGUGAGAUGUGACACACACAUGUGAGAACACACAUACUGAGAACACACACACACACACUCUUGCGGUCGCACUAGUGUGGAAUUCUCGGGUGUCAAGG
B6: ENSMUSG00000058297.15|Spock2 (ssRNA)
RNA: GGGAGUUCUACAGUCCGACGAUCGCUUCGAUAUCCGCAUGCUAAGGCUACAUCUGGUAGAUAGCCCUCGACGGCCUCGGCAGGCCAGGGUGCCGACGGCCAGAAAGACAGGCCAGAAGAGACCUGGACAACAGCAGGCAACUUAGCAAAUGGAUCCGGAAGUCAGUGCGGAGGACCCUGGCUCCAGUGGGGGAGGACUGGGGAGUGUGGCUUGUGUGUAUGUGUGAUAUGAGAUGUGUGUGUAUGAUGUGAGAUGUGAGUGUGUGAUGUGAGAUGUGUGUAUGUGAGAUGUGUGUGUGUGUGUCUCUUGCGGUCGCACUAGUGUGGAAUUCUCGGGUGUCAAGG
B7: ENSMUSG00000058297.11|Spock2|185:189;193:206;215:226;240:246;255:260 (ssRNA)
RNA: GGGAGUUCUACAGUCCGACGAUCGCUUCGAUAUCCGCAUGCUAUGAGGCGGGUGAGGCAGAUGAUGGAGGCUACAUCUGGUAGAUAGCCCUCGACGGCCUCGGCAGGCCAGGGUGCCGACGGCCAGAAAGACAGGCCAGAAGAGACCUGGACAACAGCAGGCAACUUAGCAAAUGGAUCCGGAAGUCAGUGCGGAGGACCCUGGCUCCAGUGGGGGAGGACUGGGGACACACGCUACACACAUACACACAUAUGAGAACACACACAUACAUGUGAGAUGUGACACACACAUGUGAGAACACACCUCUUGCGGUCGCACUAGUGUGGAAUUCUCGGGUGUCAAGG
B8: ENSMUSG00000058297.14|Spock2 (ssRNA)
RNA: GGGAGUUCUACAGUCCGACGAUCGCUUCGAUAUCCGCAUGCUAUGAUGGAGGCUACAUCUGGUAGAUAGCCCUCGACGGCCUCGGCAGGCCAGGGUGCCGACGGCCAGAAAGACAGGCCAGAAGAGACCUGGACAACAGCAGGCAACUUAGCAAAUGGAUCCGGAAGUCAGUGCGGAGGACCCUGGCUCCAGUGGGGGAGGACUGGGGAGUGUGGCUUGUGUGUAUGUGUGAUAUGAGAUGUGUGUGUAUGAUGUGAGAUGUGAGUGUGUGAUGUGAGAUGUGUGUAUGUGAGAUGUGUGUGUCUCUUGCGGUCGCACUAGUGUGGAAUUCUCGGGUGUCAAGG
B9: ENSMUSG00000058297.11|Spock2 (ssRNA)
RNA: GGGAGUUCUACAGUCCGACGAUCGCUUCGAUAUCCGCAUGCUAUGAGGCGGGUGAGGCAGAUGAUGGAGGCUACAUCUGGUAGAUAGCCCUCGACGGCCUCGGCAGGCCAGGGUGCCGACGGCCAGAAAGACAGGCCAGAAGAGACCUGGACAACAGCAGGCAACUUAGCAAAUGGAUCCGGAAGUCAGUGCGGAGGACCCUGGCUCCAGUGGGGGAGGACUGGGGAGUGUGGCUUGUGUGUAUGUGUGAUAUGAGAUGUGUGUGUAUGAUGUGAGAUGUGAGUGUGUGAUGUGAGAUGUGUGCUCUUGCGGUCGCACUAGUGUGGAAUUCUCGGGUGUCAAGG
B10: ENSMUSG00000058297.2|Spock2|239:243;247:260 (ssRNA)
RNA: GGGAGUUCUACAGUCCGACGAUCGCUUCGAUAUCCGCAUGCUAUGAGGAAGAAAAGGAGACAGAAGAGGCAGGGGAGGAGGCCGAGGAGGAGGAGGGUGAGGCGGGUGAGGCAGAUGAUGGAGGCUACAUCUGGUAGAUAGCCCUCGACGGCCUCGGCAGGCCAGGGUGCCGACGGCCAGAAAGACAGGCCAGAAGAGACCUGGACAACAGCAGGCAACUUAGCAAAUGGAUCCGGAAGUCAGUGCGGAGGACCCUGGCUCCAGUGGGGGAGGACUGGGGACACACGCUACACACAUACACACCUCUUGCGGUCGCACUAGUGUGGAAUUCUCGGGUGUCAAGG
B11: ENSMUSG00000058297.16|Spock2|155:159;163:176;185:196;210:216;225:234;240:260 (ssRNA)
RNA: GGGAGUUCUACAGUCCGACGAUCGCUUCGAUAUCCGCAUGCUACAUCUGGUAGAUAGCCCUCGACGGCCUCGGCAGGCCAGGGUGCCGACGGCCAGAAAGACAGGCCAGAAGAGACCUGGACAACAGCAGGCAACUUAGCAAAUGGAUCCGGAAGUCAGUGCGGAGGACCCUGGCUCCAGUGGGGGAGGACUGGGGACACACGCUACACACAUACACACAUAUGAGAACACACACAUACAUGUGAGAUGUGACACACACAUGUGAGAACACACAUACUGAGAACACACACACACACACACACACUCUUGCGGUCGCACUAGUGUGGAAUUCUCGGGUGUCAAGG

Biological target: TDP-43 (Homo sapiens, UniProt Q13148 1-414)
Test: RNA Bind-n-Seq with designed 260-mer pool; 25 mM Tris-HCl, 150 mM KCl, 3 mM MgCl2, BSA (printed 500 mg/mL), 20 units/mL SUPERase IN; pH not stated; 500 nM RNA pool, 1 h, 4 C; TDP-43 5, 50, 500 nM; high values mean tight binding
Conditions: protein: recombinant; tags: SBP (GST cleaved off with PreScission; pGEX-GST-SBP)
Summary of the method: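 Streptavidin beads captured recombinant SBP-tagged TDP-43 at 5, 50 or 500 nM, and the beads were incubated for 1 h at 4 °C with 500 nM of an in vitro-transcribed pool of 260-nt 3′ UTR oligos in 25 mM Tris-HCl, 150 mM KCl, 3 mM MgCl2, BSA and SUPERase IN. After washing, bound RNA was eluted with biotin, reverse transcribed, PCR-amplified and sequenced. Binding is reported as R, the mapped-read-normalized abundance of each oligo in the bound sample divided by its abundance in the input. Two independent protein batches served as duplicates.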

Chain of TDP-43 (Q13148 whole entry): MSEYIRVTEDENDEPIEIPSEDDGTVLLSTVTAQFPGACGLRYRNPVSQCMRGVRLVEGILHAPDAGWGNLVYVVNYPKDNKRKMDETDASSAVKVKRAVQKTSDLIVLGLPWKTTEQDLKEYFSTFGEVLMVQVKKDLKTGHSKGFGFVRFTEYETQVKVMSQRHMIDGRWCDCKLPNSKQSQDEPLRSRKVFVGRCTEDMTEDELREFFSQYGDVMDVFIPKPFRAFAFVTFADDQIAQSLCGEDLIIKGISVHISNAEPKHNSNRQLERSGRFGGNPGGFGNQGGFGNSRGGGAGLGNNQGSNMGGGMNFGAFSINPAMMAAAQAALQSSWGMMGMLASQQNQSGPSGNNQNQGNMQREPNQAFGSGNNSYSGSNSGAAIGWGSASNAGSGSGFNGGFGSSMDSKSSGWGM

Row | Binder | binding signal
1 | B1 | 2.36 R (bound/input frequency ratio)
2 | B2 | 7.85 R (bound/input frequency ratio)
3 | B3 | 1.95 R (bound/input frequency ratio)
4 | B4 | 2.67 R (bound/input frequency ratio)
5 | B5 | 2.53 R (bound/input frequency ratio)
6 | B6 | 7.97 R (bound/input frequency ratio)
7 | B7 | 2.53 R (bound/input frequency ratio)
8 | B8 | 8.13 R (bound/input frequency ratio)
9 | B9 | 8.12 R (bound/input frequency ratio)
10 | B10 | 2.26 R (bound/input frequency ratio)
11 | B11 | 2.54 R (bound/input frequency ratio)
